We go through 26 compounds from PubChem BioAssay AID588397 (National Center for Advancing Translational Sciences (NCATS), 2011).

Among all 1,300 compounds or so, about 1,000 (77%) were called active. Not shown: some 7% with an inconclusive outcome. The set was probably picked from earlier hits. The list shows a part of the results. Unmarked numbers belong to inactive results. Calls follow the shape of the dose curve; as a rule, active = well fitted inhibition curve with a large enough effect; inconclusive = small, poorly fitted or top-dose-only effect; inactive = no such curve, though single readings can be large or run the other way.
% is scaled to controls: 0 for no effect and ±100 for the full control effect; potency is read from the fitted curve at half-maximal effect.

A short description of this assay: qHTS of small molecules that selectively kill Giardia lamblia: Hit Validation.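 Also: viability measured as ATP content by luminescence so killing lowers signal; nearly all actives have a fitted effect of over 65% in size.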 As to conditions: Giardia lamblia trophozoite viability, dose-response; series mostly up to 38.3 µM; activity change, negative = killing: at the top concentration. An excerpt: Giardia lamblia is a human pathogen afflicting impoverished nations, and the most common cause of outbreaks of diarrhea in the United States. Giardia has been classified by the CDC as a category B bioterrorism organism. The favored anti giardiasis drugs in the US are metronidazole or tinidazole, compounds that have undesirable side effects. Moreover, increasing resistance to drug regimes and recurrence are a concern. It is thus clear that alternative drug treatments are needed.
In a collaboration between the University of Maryland, College Park and the NIH Chemical Genomics Center, a bioluminescence Giardia viability assay based on the trophozoites' ATP content was developed. This assay is suitable for high throughput screening, and miniaturized the assay for compound screening in 1536-well plates. The goal of the project is to screen the Molecular Libraries Small Molecule Repository (MLSMR) for compounds that selectively kill Giardia trophozoites.
NIH Chemical Genomics Center [NCGC]
NIH Molecular Libraries Probe Centers Network [MLPCN]
Assay Submitter (PI): Osnat Herzberg, University of Maryland, College Park, MD.
1. Dispense 2 ul/well media
2. Dispense 23 nl/well compounds
3. Dispense 4 ul/well Giardia trophozoites at a concentration of 100 cells/well
4. Incubate 48 hrs at 37 deg C anaerobically
5. Dispense 4 ul/well ATPLite 1-Step Luminescence assay kit
6. Incubate 15-30 min at room temperature
7. Read luminescence signal on ViewLux plate reader
As to `Cc1cc([N+](=O)[O-])c2ccccc2[n+]1[O-]`, the Potency is 206 nM (active).

For the compound `CC(=O)OC[C@]12CCC(C)=C[C@H]1O[C@@H]1[C@H](O)[C@@H](OC(C)=O)[C@@]2(C)[C@]12CO2`, the Potency was 5160 nM (active).

For `COC1/C=C/C=C(\C)Cc2cc(O)c(Cl)c(c2)N(C)C(=O)CC(OC(=O)C(C)C)C2(C)OC2C(C)C2CC1(O)NC(=O)O2` (stereo unspecified), the Potency was 460 nM (active).

For the compound `COC(/C(C)=C/C=C/C(C)=C/c1coc(C)n1)C(C)C1CC(O)C2(C)OC2C=CC(C)C2CC(CC(=O)O2)CC2OC2C(=O)O1` (stereo unspecified), the Potency is 23.1 nM (active).

Consider `C[N+]12CCC(CC1)C(=C(c1ccccc1)c1ccccc1)C2`, for which the “activity change, negative = killing” value is -5.4%.

As for `COC12C(COC(N)=O)C3=C(C(=O)C(C)=C(N)C3=O)N1CC1C2N1C` (stereo unspecified), the Potency was 5790 nM (active).

`O=[N+]([O-])c1cc([As](=O)(O)c2ccc(O)c([N+](=O)[O-])c2)ccc1O`: the Potency is 818 nM (active).

`O=[N+]([O-])c1ccc(O)c([N+](=O)[O-])c1`: the Potency is 2310 nM (active).

`O=[N+]([O-])c1cc([As](=O)(O)O)ccc1O`: the Potency was 5790 nM (active).

Take `Cc1nnc2ccc(-c3cccc(C(F)(F)F)c3)nn12`: the “activity change, negative = killing” value was -28.2%.

`ClCCOCCCl`: the “activity change, negative = killing” value is -5.76%.

As to `Fc1ccc(C2NCCc3[nH]cnc32)cc1` (stereo unspecified), the “activity change, negative = killing” value was 10.2%.

As for `CCOc1ccc(-c2cc(C(=O)N3CCC4(CC3)OCCO4)c3ccccc3n2)cc1`, the Potency was 7290 nM (active).

`COc1ccc(CC2NCC(O)C2OC(C)=O)cc1` (stereo unspecified): the Potency is 1030 nM (active).

Take `COc1ccc(C[C@H]2NC[C@H](O)[C@H]2OC(C)=O)cc1`: the Potency was 650 nM (active).

In the case of `CCOC(=O)C1CCCN(c2ccc([N+](=O)[O-])c3nonc23)C1` (stereo unspecified), the Potency was 1160 nM (active).

`CNC(=O)Oc1cccc(-c2cn3cc(Cl)ccc3n2)c1`: the Potency was 2050 nM (active).

With `CC1=C(N2CC2)C(=O)C(CO)=C(N2CC2)C1=O`, the Potency is 115 nM (active).

For `c1ccc2c(c1)[I+]c1ccccc1-2`, the Potency was 146 nM (active).

As for `COC(=O)c1nc(-c2ccc3c(n2)C(=O)C(N)=C(OC)C3=O)c(N)c(-c2ccc(OC)c(OC)c2O)c1C`, the Potency is 2590 nM (active).

With `CN(C)C(=O)Oc1ccc(Br)c2ccccc12`, the “activity change, negative = killing” value was 12.9%.

`CC(=O)OC1(C)CC(C)C(=O)C(C(O)CC2CC(=O)NC(=O)C2)C1` (stereo unspecified): the Potency is 18.3 nM (active).

For the compound `CC1CC(C)(O)CC(C(O)CC2CC(=O)NC(=O)C2)C1=O` (stereo unspecified), the Potency is 146 nM (active).

As for `CC(C)(O)C1C2OC(=O)C1C1(O)CC3OC34C(=O)OC2C14C` (stereo unspecified), the “activity change, negative = killing” value was 2.07%.

Turning to `Cc1ncc([N+](=O)[O-])n1CCOC(N)=O`, the Potency is 3260 nM (active).

Consider `Cc1ncc([N+](=O)[O-])n1CCOc1nonc1N`, for which the Potency is 1030 nM (active).
